Rows were chosen to be rich in hits. Some 1.3% of all compounds tested hit in one or more screens of this group.
EPAC1 agonist: qHTS for Agonist of cAMP-regulated guanine nucleotide exchange factor 3 (EPAC1): primary screen; Rap guanine nucleotide exchange factor 3 (Homo sapiens), O95398; EPAC1 agonist qHTS, biochemical assay; response scale: 100% = response to 6.5 mM cAMP; 360,000 tested, 0.073% active; Potency, µM (doses to about 154 µM), for the others: at the top dose activation, actives largely listed as activators; AID 720707, 2013; also: nearly all actives have a fitted effect of over 60% in size
Target sequence (O95398 whole entry, looked up): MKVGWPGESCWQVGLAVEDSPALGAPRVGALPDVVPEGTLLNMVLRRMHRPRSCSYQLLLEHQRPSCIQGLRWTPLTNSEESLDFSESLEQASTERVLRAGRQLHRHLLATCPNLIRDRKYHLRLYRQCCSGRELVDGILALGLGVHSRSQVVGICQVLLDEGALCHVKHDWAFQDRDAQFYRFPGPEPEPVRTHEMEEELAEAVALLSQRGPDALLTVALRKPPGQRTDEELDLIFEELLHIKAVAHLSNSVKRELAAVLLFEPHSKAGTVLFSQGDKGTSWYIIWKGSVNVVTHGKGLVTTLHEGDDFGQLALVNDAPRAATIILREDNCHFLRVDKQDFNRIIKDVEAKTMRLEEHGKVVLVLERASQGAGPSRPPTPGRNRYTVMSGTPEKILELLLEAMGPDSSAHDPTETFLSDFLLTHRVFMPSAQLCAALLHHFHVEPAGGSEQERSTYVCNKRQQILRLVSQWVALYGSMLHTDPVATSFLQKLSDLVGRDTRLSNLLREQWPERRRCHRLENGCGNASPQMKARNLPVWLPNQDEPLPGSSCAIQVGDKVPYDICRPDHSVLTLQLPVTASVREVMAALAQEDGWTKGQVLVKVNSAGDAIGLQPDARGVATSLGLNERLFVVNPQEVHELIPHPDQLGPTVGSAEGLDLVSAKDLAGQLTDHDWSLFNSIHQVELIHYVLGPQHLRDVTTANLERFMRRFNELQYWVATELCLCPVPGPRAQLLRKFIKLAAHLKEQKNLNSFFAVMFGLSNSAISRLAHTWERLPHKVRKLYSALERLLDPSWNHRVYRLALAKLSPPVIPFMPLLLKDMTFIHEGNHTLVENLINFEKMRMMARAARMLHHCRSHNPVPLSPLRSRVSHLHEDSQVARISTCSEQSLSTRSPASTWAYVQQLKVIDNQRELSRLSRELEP
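EPAC1 100 nM, Rap1B–BODIPY-GDP 250 nM, unlabeled GDP 50 uM; compound titration; 5 min RT; kinetic read ex480/em540 at 5-min intervals ×30 min; data normalized to 6.5 mM cAMP agonist control.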
BRCA1 expr up: qHTS Assay to Identify Small Molecule Activators of BRCA1 Expression. MCF7-BRCA1-FFLuc reporter, luminescence, 48 h; response scale: scaled: vehicle 0%, 10 µM genistein 100%. Potency, µM (series often up to 46.1 µM), for the others: at the top dose activation, hits mostly activators. 380,000 tested, 1.1% active; also: nearly all actives have a fitted effect of over 80% in size
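48 h compound treatment of MCF7-BRCA1-FFLuc cells (phenol-red free MEM, 37 °C), then 15 min with luciferase substrate and luminescence imaging.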
EPAC2 ag: qHTS for Agonist of cAMP-regulated guanine nucleotide exchange factor 4 (EPAC2): primary screen | EPAC2 activation, biochemical qHTS; response scale: 100% = 6.5 mM cAMP response | 360,000 tested, 0.079% active | Potency, µM (doses to about 154 µM), without a hit: at the highest dose activation, actives largely listed as activators | AID 720711, 2013; also: nearly all actives have a fitted effect of over 50% in size
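Setup: EPAC2 100 nM, labeled Rap1B complex 250 nM, free GDP 50 uM. Compound titrations pinned in, brief spin, 5 min room temperature incubation. Kinetic fluorescence read over 30 min, normalized to 6.5 mM cAMP.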
EPAC2 antagonist: qHTS for Antagonist of cAMP-regulated guanine nucleotide exchange factor 2 (EPAC2): primary screen | Rap guanine nucleotide exchange factor 4 (Homo sapiens), Q8WZA2 | AID 720708, 2013 | Potency, µM (highest dose often 114 µM), for the others: at the top dose activity, negative = inhibition, most hits filed as inhibitors | 360,000 tested, 0.18% active | EPAC2 GEF exchange of Rap1B-BODIPY-GDP, fluorescence; also: % is scaled to controls: 0 for no effect and ±100 for the full control effect; nearly all actives have a fitted effect of over 45% in size
EPAC1 antagonist: qHTS for Antagonist of cAMP-regulated guanine nucleotide exchange factor 3 (EPAC1): primary screen; Rap guanine nucleotide exchange factor 3 (Homo sapiens), O95398; Potency, µM (highest dose often 115 µM), for the others: at the highest dose activity change, negative = inhibition, hits mostly inhibitors; 360,000 tested, 0.14% active; EPAC1 GEF assay, Rap1b-BODIPY-GDP exchange fluorescence;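 also: plate controls were vehicle for no effect and positive control for full effect; nearly all actives have a fitted effect of over 50% in size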
RGS4 inh: Inhibitors of Regulator of G Protein Signaling (RGS) 4: qHTS | 390,000 tested, 0.039% active | Potency, µM (highest dose often 114 µM), for the others: at the top dose activity change, negative = inhibition, actives largely listed as inhibitors | Regulator of G-protein signaling 4 (Homo sapiens), P49798 | AID 504845, 2011 | Transcreener GDP fluorescence polarization, RGS4-accelerated GTP hydrolysis; also: % is scaled to controls: 0 for no effect and ±100 for the full control effect; nearly all actives have a fitted effect of over 75% in size
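MLSMR compounds (23 nl, pin-transferred) preincubated 10 min at room temperature with a 500nM (2x) first reagent, then RGS4 at 900nM (2x) plus Transcreener GDP mix added; fluorescence polarization (620/688 nm) read before and after 90 min at 30 °C.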
An asterisk follows results filed as active; i = inactive; ? = inconclusive; . = no result given; [ ] = remark or other dose. Calls follow the shape of the dose curve; as a rule, active = well fitted curve in the direction sought with a large enough effect; inconclusive = small, poorly fitted or top-dose-only effect, or another doubt; inactive = no such curve, though single readings can be large; an effect the other way counts as inactive or inconclusive. Potency is read from the fitted curve at half-maximal effect.

SMILES	EPAC1 agonist	BRCA1 expr up	EPAC2 ag	EPAC2 antagonist	EPAC1 antagonist	RGS4 inh
NNC(=O)c1ccc(Oc2cc(Cl)cc(Cl)c2)o1	7%	-26%	4%	-9%	1%	-19%
Cc1nc(C(F)(F)F)ccc1C(=O)N1CCC1(C)C(=O)NS(=O)(=O)c1ccc2ccccc2c1 (configuration not stated)	4%	1%	-4%	-25%	-14%	.
COc1ccc(Nc2nc3ccccc3n2C)cc1	11%	5.6µM*	4%	3%	-13%	9%
CN(c1ccccc1)c1nc(N)c([N+](=O)[O-])c(N2CCCC2)n1	11%	11µM*	10%	-28%	-5%	16%
CSc1ccccc1OCc1cc(C(=O)NC(C)Cc2cccc(C)n2)no1 (configuration not stated)	10%	?	19%	-12%	?	-13%
Cc1cccc(NC(=O)CSc2nnc(-c3ccccc3C)o2)c1	-1%	13µM*	-1%	-2%	-2%	15%
COc1ccccc1Oc1ccnc2cc(Cl)ccc12	-1%	-3%	6%	40µM*	-17%	-31%
COc1cccc(-c2nc(-c3ccc(C(=O)O)cc3)no2)c1	-14%	7%	4%	2%	40%	-8%
CCCc1nc2ccccc2c(=O)n1CCc1ccccc1	13%	-37%	7%	2%	-9%	13%
CC(CC(=O)Nc1ccc(Cl)c(S(=O)(=O)N2CCOCC2)c1)c1ccccc1 (configuration not stated)	22µM*	-77%	1%	1%	-23%	-26%
COCCN(C(=O)COC(=O)CC(C)c1ccccc1)c1c(N)n(Cc2ccccc2)c(=O)[nH]c1=O (configuration not stated)	-5%	0%	-3%	24%	-3%	-7%
Cc1cc(CN(C)C(=O)c2cc(COc3ccc(F)cc3Cl)on2)n[nH]1	-8%	7.9µM*	8%	-9%	-19%	-8%
O=C(/C=C/c1ccc(Cl)cc1)NCc1cccs1	-4%	11µM*	13%	-1%	-8%	-9%
C=CCOc1ccccc1CN(C(=O)CCl)c1ccc2c(c1)OCO2	-14%	-62%	10%	13µM*	-19%	?
COc1ccccc1/C=C/C(=O)NCCc1ccccn1	5%	3.2µM*	-3%	16%	29%	-6%
O=c1c2cc(-c3ccccc3)sc2ncn1-n1cccc1	5%	2µM*	5%	-2%	?	-12%[11.4 µM]
CN(C)c1ccc(-c2ccc3ccccc3n2)cc1	.	-15%	.	.	.	.
O=C(NCCc1ccccc1)c1cccc(NC(=O)C2CCCCC2)c1	-6%	84%	7%	-17%	-6%	-26%
C/C(=N\Nc1ccc(S(=O)(=O)N2CCCCC2)cn1)c1cccc(Br)c1	3%	-36%	5%	8%	-5%	-7%
CC(=O)N1CCN(C(=O)C2(NC(=O)Nc3ccccc3Cl)CCCCC2)CC1	-1%	-1%	5%	6%	7%	9%
O=C(CSc1ncn[nH]1)N1CCCCC1	-4%	20%	-1%	1%	-10%	-46%
Cc1ccccc1NC(=O)c1ccc2[nH]c(C)c(C)c2c1	.	.	.	.	.	-14%
CC(C)C(=O)NNc1nc2ccccc2s1	4%	8.9µM*	7%	4%	-1%	-3%
CCN(CCn1cccn1)C(=O)c1cc(COc2ccccc2SC)on1	5%	11µM*	-1%	-4%	8%	7%
O=c1c2c3nc4ccccc4nc3n(/N=C/c3ccncc3)c2ncn1-c1ccccc1	5%	-1%	4%	2%	1%	43%
SMILES	EPAC1 agonist	BRCA1 expr up	EPAC2 ag	EPAC2 antagonist	EPAC1 antagonist	RGS4 inh
O=C(Nc1ccc(F)c(Cl)c1)Nc1nnc([C@H]2C[C@H](O)[C@@H](CO)O2)s1	1%	11µM*	1%	-3%	-30%	.
CCCCC(=O)Nc1cnc(NC(=O)c2ccco2)cc1C	0%	11µM*	1%	1%	1%	-8%
COC(=O)[C@@]12CCCCN1[C@H](c1ccc(-c3cccc(Cl)c3)cc1)[C@H]1C(=O)N(C)C(=O)[C@H]12	1%	-12%	7%	-1%	1%	4%
CCOC(=O)CC(=O)CSc1ncnc2c1cnn2-c1ccccc1	-1%	6.3µM*	-8%	0%[57.1 µM]	-4%	-20%
COc1cccc(-c2ccnc3c(-c4ccccc4)c(C)nn23)c1	.	11µM*	.	.	.	5%
Cc1cc(=O)[nH]c(/N=C(\N)Nc2ccc(Oc3ccccc3)cc2)n1	2%	-6%	-2%	-2%	-19%	-2%
Cc1ccc(N=C2NC(=O)C(CC(=O)NCc3ccccc3)S2)cc1C (configuration not stated)	-2%	-1%	10%	1%	-3%	-5%
CC(=O)c1cccc(NC(=O)Cc2noc3ccccc23)c1	.	.	.	.	.	1%
CC(C)C(=O)Nc1nnc(CCc2ccccc2)s1	13%	62%	-1%	-12%	0%	24%
O=C(Nc1ccccc1)N1CCCC2CCCCC21 (configuration not stated)	2%	11µM*	4%	1%	-15%	-7%
Clc1ccc(C2=NNC(=NCC3CCCO3)SC2)cc1 (configuration not stated)	4%	2.5µM*	6%	0%	-10%	-9%
N#Cc1ccc(COc2ccc(CCO)cc2-n2nc3ccccc3n2)cc1	-3%	-54%	12%	-1%	2%	2%
Cc1ccc2ccc3ccc(C)nc3c2n1	-2%	-62%	8%	-8%	6%	0%
Cc1ccc(NC(=O)CNC(=O)c2ccco2)cc1	0%	11µM*	-1%	20%	-9%	6%
COc1ccc(NC(=O)c2cc3ccccc3o/c2=N\NS(=O)(=O)c2ccc(C)cc2)cc1	-1%	5µM*	3%	8%	-2%	2%

High-throughput results (PubChem BioAssay)
